Wnt bcat act – activates Wnt/beta-catenin signaling in a reporter cell assay | activator, plate reader | activation, % at 9.35 µM | hit rate 1.2% among 300,000; in the data active = activation above about 30%, passing the limit was not always enough; inconclusive = no clear call, values can overlap the other calls;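 note: 0% = neutral control wells and 100% = positive control wells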
MITF TRPM1 HTS – activators of MITF-driven TRPM1 promoter activity in SK-MEL-5 cells; activation, % at 12.5 µM; hit rate 0.75% among 300,000; SK-MEL-5 TRPM1-promoter luciferase, 24 h; % of positive control, neutral wells = 0;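 active = mean activation of at least 80% with every replicate also reaching 80%; inconclusive = mean reaches 80% but some replicate falls short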;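 note: 0% = neutral control wells and 100% = parthenolide positive control wells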
esBAF inh – inhibitors of esBAF chromatin remodeling in mouse ES cells. Bmi1-luciferase knock-in reporter, 24 h; 100% = twice the neutral-well signal. AID 602393. hit rate 2% among 350,000. reporter increase, % at 12.5 µM; in the data active = activation above about 40%; inconclusive = no clear call, values can overlap the other calls;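 note: 0% = median of the plate's neutral control wells and 100% = double that signal; a rise in the Bmi1 reporter signal indicates esBAF inhibition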
AF4-AF9 inh – blocks AF4 peptide binding to human AF9. P42568. AlphaScreen, biotin-AF4 peptide binding to FLAG-AF9. inhibition, % at 10 µM. hit rate 0.47% among 350,000;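 active = every replicate reaching a set inhibition limit, whatever the replicate mean, cut at about 25% in these data; inconclusive = mean inhibition reaches that limit but some replicates miss it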;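 note: 0% = plate neutral control median and 100% = total signal loss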
Target sequence (P42568 whole entry, looked up): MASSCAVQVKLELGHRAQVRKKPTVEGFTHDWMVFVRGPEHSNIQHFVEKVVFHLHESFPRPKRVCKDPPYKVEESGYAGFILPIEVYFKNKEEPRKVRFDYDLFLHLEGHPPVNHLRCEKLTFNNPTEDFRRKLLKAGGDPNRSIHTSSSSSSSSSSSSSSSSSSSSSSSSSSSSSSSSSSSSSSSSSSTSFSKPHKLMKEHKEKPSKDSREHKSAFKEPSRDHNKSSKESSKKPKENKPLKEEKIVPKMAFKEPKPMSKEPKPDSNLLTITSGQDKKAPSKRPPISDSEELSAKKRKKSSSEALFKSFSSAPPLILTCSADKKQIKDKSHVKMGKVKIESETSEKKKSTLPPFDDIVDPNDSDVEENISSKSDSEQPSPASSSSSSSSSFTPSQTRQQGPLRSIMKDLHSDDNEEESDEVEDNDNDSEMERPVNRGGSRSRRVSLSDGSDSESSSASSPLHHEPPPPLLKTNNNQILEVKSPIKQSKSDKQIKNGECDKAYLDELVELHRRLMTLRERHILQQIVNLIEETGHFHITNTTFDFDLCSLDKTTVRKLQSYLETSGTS
SMARCA2 act – activators of SMARCA2 function; activation, % at 9.1 µM; MG213 cells, MMTV-luciferase reporter, dexamethasone, overnight; AID 652017; hit rate 1% among 370,000; in the data active = activation above about 7.8%;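 note: 0% = vehicle wells and 100% = reference activator wells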
FGF22 binding – binders of recombinant human FGF22 by thermal shift. Q9HCT0. SYPRO orange fluorescence; percent of sucrose octasulfate shift, DMSO zero. activity (Tm shift, normalised), % at 9.99 µM. hit rate 1.5% among 340,000;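 active = mean Tm shift, scaled 0 neutral to 100 positive control, at about 1.3% or above, every replicate too, limit read from the data; inconclusive = no clear call, values can overlap the other calls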
Numbers without * were called inactive; ? = inconclusive; . = not tested or not shown. Shown are actives, neighbours in structure and some others; about 4.3% of the full set was active somewhere.

SMILES	Wnt bcat act	MITF TRPM1 HTS	esBAF inh	AF4-AF9 inh	SMARCA2 act	FGF22 binding
COc1ccc2nc(NC(=O)c3ccc([N+](=O)[O-])o3)sc2c1	7.5	.	36.3	-1.7	4.0	0.1
O=C(C[C@@H]1C=C[C@@H](NC(=O)Nc2ccc3c(c2)OCO3)[C@H](CO)O1)NCc1ccccc1	.	.	-1.3	0.2	.	0.3
CC1CN(Cc2csc(-c3ccc(Cl)cc3)n2)CC(C)O1 (stereo unspecified)	3.4	21.2	46.9*	3.1	-3.2	0.3
COc1cccc(-c2cnc3c(c2)C(=O)N([C@@H](C)CO)C[C@H](C)[C@@H](CN(C)CC2CCCC2)O3)c1	.	.	0.9	-0.2	.	0.2
O=C(Cc1ccccc1)N/N=C/c1ccc(OC(=O)/C=C\c2ccco2)cc1	104.4*	-7.7	-0.6	.	-1.1	.
O=C(Cc1ccc2c(c1)OCCO2)c1c(O)cc(O)cc1O	8.1	39.4	55.4*	-5.5	0.7	0.2
COc1ccccc1N/N=C/c1ccc2c(c1)OCO2	-2.4	34.5	-5.8	9.8	-6.3	44.3*
O=C(C[C@@H]1C[C@@H]2c3cc(NC(=O)C4CCC4)ccc3O[C@@H]2[C@@H](CO)O1)NCc1cccnc1	.	.	-1.9	-11.2	.	0.1
Cc1cccc(-c2nc3ccccc3c(=O)[nH]2)c1	25.7	96.8*	7.9	-0.2	0.7	-0.1
O=C1c2ccccc2CN1CCSC(=S)N1CCOCC1	41.2*	53.9	.	-1.7	3.2	0.1
COc1ccc(C(=O)Nc2ccc3c(c2)nc2n3CCSC2)cc1	48.8*	.	33.1	.	4.5	.
COC(=O)[C@@]12CCCCC3=C1N(CCC3)C(=O)[C@H]2CC(=O)N1CCN(C(=O)C2CC2)CC1	.	.	.	.	-2.7	.
Fc1ccc(-c2csc(=S)[nH]2)cc1	3.8	40.8	.	-2.7	-1.2	43.0*
C[C@@H]1CN([C@@H](C)CO)C(=O)c2cc(NC(=O)C3CCCCC3)ccc2O[C@@H](C)CCCCO[C@@H]1CN(C)S(=O)(=O)c1cccs1	.	.	-3.0	-1.4	.	-0.3
CCCc1nc(-c2ccc(-c3ccc(F)cc3)cc2)no1	.	.	57.9*	.	0.3	.
COC(=O)CCC(=O)c1oc2ccc(Br)cc2c1N	.	89.8*	11.0	.	1.8	.
COc1ccc(-c2cc(-c3ccccc3)no2)cc1	18.5	44.2	-40.3	-3.4	4.3	0.1
CC(C)C(=O)Nc1ccc2c(c1)C(=O)N(C)[C@@H]1CC[C@@H](CC(=O)NCc3cccc(F)c3)O[C@@H]1CO2	.	.	-4.1	.	.	0.2
Cc1cccc(C)c1N=Cc1c(C(F)(F)F)[nH][nH]c1=O	-0.6	21.4	0.2	1.6	0.2	43.0*
Cc1cc(C)nc(NC(=O)NC(=O)c2ccccc2)n1	-8.2	-10.7	-1.4	-0.4	-1.1	-0.2
COc1ccc2c(C)nc(Nc3nc(C)c(C)c(=O)[nH]3)nc2c1	.	.	175.8*	.	5.7	.
Cc1nc2ccccc2c(=O)n1NC(=O)c1ccc([N+](=O)[O-])cc1	-1.6	-13.5	.	-4.7	-2.2	43.1*
COc1ccc(Nc2nc(-c3cccs3)cs2)c(OC)c1	.	.	53.2*	.	5.6	.
O=C(Nc1ccccc1OC(F)F)c1cc2c(s1)CCC2	.	32.7	44.4*	-8.9	4.0	0.3
Clc1cccc(Cc2c(-c3ccccc3)nc3ccc(Cl)cn23)c1	11.3	.	16.1	0.0	3.5	0.2
SMILES	Wnt bcat act	MITF TRPM1 HTS	esBAF inh	AF4-AF9 inh	SMARCA2 act	FGF22 binding
C[C@@H]1CN([C@@H](C)CO)C(=O)c2cc(NC(=O)Nc3ccccc3)ccc2O[C@@H]1CN(C)Cc1ccc(C(F)(F)F)cc1	.	.	4.1	2.0	.	.
O=[N+]([O-])c1cccnc1NCCc1ccccc1	3.1	38.3	73.4*	1.1	-0.9	0.3
Cc1ccccc1-c1ccc2c(c1)O[C@H](CN(C)C(=O)Nc1ccc(F)cc1)[C@@H](C)CN([C@H](C)CO)S2(=O)=O	.	.	2.2	.	.	-0.1
COC(=O)CN1C(=S)N(c2ccc(F)cc2)C(=O)C1CC(=O)Nc1ccc(F)cc1 (stereo unspecified)	1.0	.	.	0.9	-0.2	-0.1
O=C(O)c1ccc(/C=C2\COc3ccccc3C2=O)cc1	3.5	-8.8	4.0	-2.8	7.8	-0.2
NC(=O)c1ccc(NC(=O)C#Cc2ccccc2)cc1	40.7*	-9.0	31.6	-2.2	1.5	0.5
CC(=O)Nc1cccc(/C(C)=N/Nc2nc3ccccc3s2)c1	11.8	52.1	.	2.1	0.8	43.1*
NS(=O)(=O)c1ccc(CNC(=O)c2ccc(S(=O)(=O)C(F)F)cc2)cc1	36.1*	3.6	-5.4	-0.4	-4.6	0.0
CC(C)N(C[C@@H]1CSCCS(=O)(=O)N1)C1CCCCC1	0.0	.	.	-1.9	-1.8	0.2
CN(C)c1ccc(/C=N/OC(=O)Nc2ccccc2)cc1	52.3*	34.2	2.1	3.2	3.9	0.0
O=C(NCC[C@H]1CC[C@H](NC(=O)c2cnccn2)[C@H](CO)O1)c1ccc2c(c1)OCO2	.	.	-1.5	-1.4	.	-0.1
O=C(C[C@H]1C[C@H]2c3cc(NC(=O)c4cccnc4)ccc3O[C@H]2[C@H](CO)O1)NCc1ccccc1F	.	.	-5.8	-0.8	.	.
CO[C@@H]1CN(C)C(=O)c2cc(NC(=O)C3CCC3)ccc2OC[C@@H](C)N(S(=O)(=O)c2ccc(Cl)cc2)C[C@H]1C	.	.	3.3	1.5	.	-0.2
O=C(N[C@H]1CC[C@H](CCNC(=O)C2CCC2)O[C@@H]1CO)c1ccccn1	.	.	1.1	-1.2	.	-0.2
Cc1cccc(CCNC(=O)c2cc3ccccn3n2)c1	.	.	.	.	-0.3	.
Cc1csc(NC(=O)c2cccs2)n1	.	57.4	.	.	0.6	.
Cc1cc(NC(=O)c2cccs2)ncc1NC(=O)c1cccc(F)c1	.	26.7	.	1.2	3.3	0.1
CC(C)NC(=O)N(C)C[C@@H]1OCCCC[C@@H](C)Oc2ccc(NC(=O)CCCN(C)C)cc2C(=O)N([C@H](C)CO)C[C@H]1C	.	.	.	-5.7	.	0.8
COc1cccc(C(=O)Nc2cccc(C(=O)NC3=NN(c4c(Cl)cc(Cl)cc4Cl)C(=O)C3)c2)c1	32.3*	.	6.2	.	-2.0	.
COc1ccc(-c2nn(-c3ccccc3)cc2/C=N/NC(=O)c2ccc(Br)o2)cc1	.	-61.1	2.3	.	2.2	.
COc1ccc(NC(=O)Nc2ccc3c(c2)CC(=O)N([C@H](C)CO)C[C@H](C)[C@@H](CN(C)S(C)(=O)=O)O3)cc1	.	.	-4.8	-1.4	.	0.0
COc1ccc(CNC(=O)CN2CCN(S(=O)(=O)c3cccs3)CC2)cc1OC	-0.4	-2.4	-6.8	0.1	0.2	43.4*
CN1C(=O)/C(=C2\SC(N3CCCCCC3)=NC2=O)c2ccccc21	.	.	46.0*	.	4.4	.
CCCNC(=O)N(C)C[C@@H]1Oc2ncc(C#Cc3ccncc3)cc2C(=O)N([C@H](C)CO)C[C@H]1C	.	.	1.7	-7.3	.	0.1
CC(=O)Nc1ccc(S(=O)(=O)C(C#N)c2nc3ccccc3nc2NCCCO)cc1 (stereo unspecified)	2.2	-2.7	3.8	-1.4	-5.0	-0.1
CCc1cc(C(=O)OC)c(NC(=O)CCC(=O)O)s1	-4.2	1.4	-4.1	.	5.2	.

Screens (PubChem)
